# ChEMBL document CHEMBL3988442, “University of Dundee, Small-Polar-MMV Screening Library” (2021)
# About 13,000 (27%) of roughly 48,000 compounds showed an effect of 50% or more. The list shows a part of the results.
# Test system: Wolbachia pipientis
# Assay: Anti-Wolbachia Cell-Based Screen
# Format: functional
# Parameters: scale not given: in the data most compounds retested in dose-response had high values
# Settings: 5 µM
row,Compound,Percent Effect
1,Cc1noc(C)c1CN1C[C@H](C)[C@]2(CCN(Cc3cccnc3)C2=O)C1.O=C(O)C(F)(F)F.O=C(O)C(F)(F)F,119.9%
2,Cn1ccc(C(=O)N2CCC(Cc3cccc4cccnc34)C2)n1 (stereo unspecified),-6.832%
3,COc1ccccc1-c1cc(C(=O)N2CCCC2)c2cnn(C)c2n1,117.8%
4,CCn1c(C2CCN(C(=O)c3cc(CC(C)C)no3)CC2)nn(C)c1=O,80.93%
5,COc1ccnc(CN2CCCC(CCc3ccccc3)C2)c1OC (stereo unspecified),-14.6%
6,OCCN1CCC(Cc2nccs2)CC1,98.4%
7,CCOCn1cc(NC(=O)C2CCN(S(C)(=O)=O)CC2)cn1,105.1%
8,CCC(C)NC(=O)CS(=O)(=O)Cc1cc(C)ccc1C (stereo unspecified),-1.911%
9,CC[C@@H]1N(CC2CC2)CCC[C@]12CCC(=O)N2CCOC.O=C(O)C(F)(F)F,-7.54%
10,CC(Cc1cnccn1)NC(=O)COc1ccc(F)cc1F (stereo unspecified),0.5787%
11,CC(c1ncc(C(C)(C)C)o1)N1CCN(c2ccncc2)CC1 (stereo unspecified),-9.491%
12,COCCC1(CO)CCCN(C(=O)c2cc(C#N)c(=O)[nH]c2C)C1 (stereo unspecified),6.218%
13,COc1cccc(-c2ncc(CN3CC[C@H]4CC[C@@H](C3)N4)s2)c1,-2.167%
14,CC(C)=CCC1(CO)CCCN(Cc2nccs2)C1 (stereo unspecified),1.266%
15,COCCN1C[C@H]2CN(C(=O)NCc3ccccc3)CCN2C1=O,8.785%
16,O=C(CCc1ccccn1)N1CCSC2(CCCCC2)C1,-3.003%
17,O=C(NCCc1nnc2n1CCC2)c1ccccc1OC1CCCC1,-0.3605%
18,CCOCCNc1nc(C2CCCC2)nc2c1cnn2C,-2.506%
19,Cn1cccc1-c1cc(C(=O)N2CCCC2C(F)(F)F)[nH]n1 (stereo unspecified),19.39%
20,CCS(=O)(=O)N1CCC[C@]2(C(=O)N(C)C)CN(c3ccccn3)C[C@@H]2C1.O=C(O)C(F)(F)F,-14.88%
21,Cc1cnn(-c2ccc(C(=O)N3CCN(C)CC3C)cc2)c1 (stereo unspecified),-5.131%
22,COCCN(C)C[C@@H]1CN(C(=O)c2ccc(=O)n(C)c2)C[C@@H]1CO,59.39%
23,CCCc1nn(Cc2csc(CC)n2)c(=O)o1,0.8831%
24,CC(C)(CN1CCCC1)CN1CCC(Cn2cc(CCO)nn2)CC1,39.97%
25,CN(C)c1cc(C2CCCN2)ccn1 (stereo unspecified),114.7%
26,CC(C#N)CNC(=O)Nc1ccc(-c2cc[nH]n2)cc1 (stereo unspecified),-10.22%
